# Experimental data as given in PubChem BioAssay.
# Active and inactive are the calls of the source. Unless noted, no rule for the calls is given here.
# Columns and labels:
# [1] = HepG2 liver cancer cell viability effects, profiling panel, resazurin fluorescence, 24 h, PK04 Diversity Set (AID 1172); conditions: higher = more signal
# [2] = basal S. cerevisiae growth modulation, no modifier, primary screen, OD600, strain BY4716, 24 h, basal condition (AID 1173); conditions: OD600, 24 h, higher = more signal, called active from +8 up or from −8 down
# [3] = MM1S myeloma cell viability, profiling panel, resazurin fluorescence, basal, 24 h, PK04 Diversity Set (AID 1174); conditions: higher = more signal, called active from +8 up or from −8 down;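 also: MM1S multiple myeloma cell line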
# [4] = target: Dihydroorotate dehydrogenase (quinone), mitochondrial (Plasmodium falciparum (isolate 3D7)) (UniProt Q08210); test: PfDHODH enzyme inhibitors, primary screen, biochemical, C-terminal His tag, absorbance 600 nm (AID 1175); conditions: DCIP absorbance 600 nm, higher = more signal, called active from +8 up or from −8 down;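 also: recombinant parasite enzyme with a five histidine tag at its C terminus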
# Dihydroorotate dehydrogenase (quinone), mitochondrial (Plasmodium falciparum (isolate 3D7)), sequence (Q08210 whole entry, looked up): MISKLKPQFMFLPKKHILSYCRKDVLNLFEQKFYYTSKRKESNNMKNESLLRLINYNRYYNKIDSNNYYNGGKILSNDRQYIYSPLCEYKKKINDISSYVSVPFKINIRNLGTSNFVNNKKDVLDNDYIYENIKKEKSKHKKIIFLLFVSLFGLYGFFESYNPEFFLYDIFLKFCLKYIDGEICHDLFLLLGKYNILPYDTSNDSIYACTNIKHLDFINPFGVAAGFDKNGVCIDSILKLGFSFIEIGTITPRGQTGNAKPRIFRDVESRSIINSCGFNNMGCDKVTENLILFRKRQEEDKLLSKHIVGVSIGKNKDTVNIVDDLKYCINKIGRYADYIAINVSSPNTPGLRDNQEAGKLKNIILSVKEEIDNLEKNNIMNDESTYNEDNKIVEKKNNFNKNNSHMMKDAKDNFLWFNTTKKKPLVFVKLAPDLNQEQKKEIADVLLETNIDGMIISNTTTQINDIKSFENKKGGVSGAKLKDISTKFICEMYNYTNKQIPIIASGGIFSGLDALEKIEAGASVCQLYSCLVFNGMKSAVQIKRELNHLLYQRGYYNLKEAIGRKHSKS
# [5] = P. aeruginosa biofilm formation inhibitors, primary screen, strain PAO1, LB-PBS medium, absorbance 600 nm (AID 1176); conditions: P. aeruginosa PAO1 growth/biofilm, A600, 12 h; higher = more signal
# [6] = S. cerevisiae RM11-1a growth modifiers, primary screen, strain RM11-1a, OD600, basal, 24 h (AID 1177); conditions: OD600, 24 h, higher = more signal, called active from +8 up or from −8 down;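 also: cultures grown under basal conditions with no added stressor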
# [7] = E. coli acrAB mutant growth effects, primary screen, E. coli filamentation inducers, strain DRC39, OD650, 24 h (AID 1178); conditions: higher = more signal, called active from +8 up or from −8 down;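 also: growth measured as culture turbidity by optical density at 650 nm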
# [8] = E. coli acrAB mutant growth effects, primary screen, E. coli filamentation inducers, strain DRC39, OD650, 48 h (AID 1179);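 also: screen aims at cell division blockers that make cells filament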; conditions: E. coli DRC39 delta-acrAB growth, higher = more signal, called active from +8 up or from −8 down
# [9] = RPMI8226 myeloma cell viability, profiling panel, resazurin fluorescence, basal, 24 h, PK04 Diversity Set (AID 1180); conditions: higher = more signal;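 also: RPMI8826 multiple myeloma cell line at 5000 cells per well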
# [10] = target: E3 ubiquitin-protein ligase XIAP (Homo sapiens) (UniProt P98170); test: XIAP binders, primary screen, biophysical, small-molecule microarray, fluorescence 635 nm (AID 1181); conditions: small-molecule microarray binding, higher = more signal;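 also: score merges 667 nm emission and signal to noise over triplicate slides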
# E3 ubiquitin-protein ligase XIAP (Homo sapiens), sequence (P98170 whole entry, looked up): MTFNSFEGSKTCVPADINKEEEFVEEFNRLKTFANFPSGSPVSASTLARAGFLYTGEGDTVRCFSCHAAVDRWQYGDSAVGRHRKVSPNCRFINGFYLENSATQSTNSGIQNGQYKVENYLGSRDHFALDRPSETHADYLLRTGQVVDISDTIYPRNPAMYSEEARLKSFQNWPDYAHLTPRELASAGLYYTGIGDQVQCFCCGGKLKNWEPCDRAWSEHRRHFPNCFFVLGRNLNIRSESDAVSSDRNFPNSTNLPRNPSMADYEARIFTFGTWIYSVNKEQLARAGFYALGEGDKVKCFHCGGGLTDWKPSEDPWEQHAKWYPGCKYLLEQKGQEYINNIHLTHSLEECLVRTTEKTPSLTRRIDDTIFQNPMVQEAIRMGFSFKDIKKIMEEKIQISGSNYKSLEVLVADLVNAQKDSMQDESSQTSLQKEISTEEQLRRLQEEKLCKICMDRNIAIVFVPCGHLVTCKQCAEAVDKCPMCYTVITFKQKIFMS
# [11] = test system: XIP peptide (Xip251-270) binding; test: small-molecule binders of XIP peptide, primary screen, biochemical, small-molecule microarray, fluorescence 635/667 nm, 0.1 µg/mL protein (AID 1182); conditions: fluorescent protein binding, 635 nm, higher = more signal, called active from +8 up or from −8 down
# XIP peptide (Xip251-270) = test: small-molecule binders of XIP peptide, primary screen, biochemical, small-molecule microarray, fluorescence 635/667 nm, 0.5 µg/mL protein (AID 1183); conditions: small-molecule microarray binding, fluorescence 635 nm; higher = more signal
# [12] = Plasmodium falciparum growth inhibition, primary screen, strain 3D7, DAPI fluorescence, 100 nL (AID 1184);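 also: parasites grown inside human red blood cells in medium with human serum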; conditions: P. falciparum 3D7 growth, 3 d, higher = more signal
# [13] = target: Homeobox protein Hox-A13 (Mus musculus) (UniProt Q62424); test: inhibitors of HoxA13-DNA binding, primary screen, biochemical, fluorescence polarization, labeled oligonucleotide (AID 1185); conditions: 15 min, higher = more signal, called active from +8 up or from −8 down
# Homeobox protein Hox-A13 (Mus musculus), sequence (Q62424 whole entry, looked up): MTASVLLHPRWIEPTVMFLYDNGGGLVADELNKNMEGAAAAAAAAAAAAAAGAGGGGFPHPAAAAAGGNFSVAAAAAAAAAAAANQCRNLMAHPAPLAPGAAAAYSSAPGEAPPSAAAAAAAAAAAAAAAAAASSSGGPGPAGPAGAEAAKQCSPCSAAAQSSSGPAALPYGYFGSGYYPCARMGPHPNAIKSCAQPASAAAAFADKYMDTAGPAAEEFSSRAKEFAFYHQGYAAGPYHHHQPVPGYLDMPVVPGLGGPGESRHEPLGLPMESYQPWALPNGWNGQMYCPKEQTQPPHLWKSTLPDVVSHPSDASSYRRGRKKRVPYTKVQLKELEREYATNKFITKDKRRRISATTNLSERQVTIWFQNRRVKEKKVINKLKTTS
# [14] = inhibitors of hydroxyurea-induced Chk1 phosphorylation, primary screen, imaging, HeLa, phospho-Chk1 antibody, percent positive cells (AID 1186); conditions: hydroxyurea-induced phospho-Chk1 immunofluorescence imaging, higher = more signal
# [15] = inhibitors of hydroxyurea-induced Chk1 phosphorylation, primary screen, imaging, HeLa, phospho-Chk1 nuclear intensity (AID 1187); conditions: hydroxyurea-induced phospho-Chk1 immunofluorescence imaging, higher = more signal
SMILES,z-score [1],z-score [2],z-score [3],composite z-score [4],z-score [5],z-score [6],z-score [7],z-score [8],z-score [9],composite z-score [10],composite z-score [11],composite z-score (XIP peptide (Xip251-270)),z-score [12],z-score [13],z-score [14],z-score [15]
COC(=O)[C@@]1(Cc2ccc(OC)cc2)[C@H]2c3cc(C(=O)N4CCCC4)n(CCN4CNCC4=O)c3C[C@H]2CN1C(=O)c1ccccc1,-0.66,0.818 (inactive),-0.359 (inactive),0.0916 (inactive),1.68 (inactive),1.22 (inactive),-0.146 (inactive),-0.199 (inactive),0.0221,0.778,0.281 (inactive),-0.35,-1.8,-4.34 (inactive),0.525 (inactive),0.163 (inactive)
C=CC[C@@]1(C(=O)NCCN2CCOCC2)N=C(c2ccc(OCCCO)cc2)O[C@@H]1c1ccccc1N=[N+]=[N-],-0.1,-0.0089 (inactive),-1.05 (inactive),1.61 (inactive),1.61 (inactive),2.17 (inactive),0.2 (inactive),-0.0194 (inactive),-0.614,0.107,2.32 (inactive),-0.0559,-2.21,-6.17 (inactive),0.003 (inactive),-0.0928 (inactive)
CN1C(=O)C2C=CC(C(O)c3ccc([N+](=O)[O-])cc3)N(N3CCCCC3)C2C1=O (centres undefined),-0.777,0.217 (inactive),-0.51 (inactive),0.0871 (inactive),0.711 (inactive),0.189 (inactive),-0.884 (inactive),-1.24 (inactive),-0.85,0.384,0.0993 (inactive),0.471,-0.114,-3.98 (inactive),-0.224 (inactive),-0.167 (inactive)
CC(C)C(=C=CC[C@@H](O)c1ccc(OCCO)cc1)C[C@@H](O)c1ccccn1,-0.287,-0.492 (inactive),-0.426 (inactive),-11.9 (active),0.85 (inactive),0.406 (inactive),-0.235 (inactive),-0.0608 (inactive),-0.538,0.273,1.5 (inactive),0.198,-0.278,-5.14 (inactive),-0.329 (inactive),-0.22 (inactive)
COc1ccccc1CN1C(=O)c2ccccc2[C@@H](C(=O)NC2CC2)[C@@H]1c1ccc(CO)cc1,0.103,-0.561 (inactive),0.84 (inactive),-0.245 (inactive),-0.342 (inactive),0.184 (inactive),0.421 (inactive),0.119 (inactive),0.407,-0.0085,0.98 (inactive),0.835,-1.79,-2.46 (inactive),0.0151 (inactive),0.351 (inactive)
O=C(NCCN1CCOCC1)[C@@H]1c2ccccc2C(=O)N(C2CCCCC2)[C@H]1c1ccc(CO)cc1,-0.0383,0.211 (inactive),0.528 (inactive),-0.146 (inactive),-0.177 (inactive),0.0492 (inactive),-0.424 (inactive),-0.783 (inactive),0.872,-0.165,-0.403 (inactive),0.0759,-1.23,-4.02 (inactive),-0.389 (inactive),-0.611 (inactive)
COc1ccc([C@H]2OC[C@@H]3C[C@@H](Cc4ccccc4)C(=O)N32)cc1,-0.384,-3.32 (inactive),0.111 (inactive),-0.431 (inactive),-0.0513 (inactive),-0.64 (inactive),-0.562 (inactive),-0.873 (inactive),-0.219,-0.0337,0.617 (inactive),0.0682,0.583,-1.06 (inactive),0.375 (inactive),0.0727 (inactive)
COc1ccccc1CN1C(=O)c2ccccc2[C@@]2(Cc3ccccc3N(CC(C)C)C2=O)[C@@H]1c1ccc(CO)cc1,-0.593,0.0849 (inactive),-0.681 (inactive),-0.359 (inactive),0.332 (inactive),-1.04 (inactive),-0.169 (inactive),-0.0353 (inactive),-0.564,0.0957,-0.25 (inactive),0.607,-0.422,-0.795 (inactive),-0.132 (inactive),-0.425 (inactive)
CCCCC(CC)C(O)C1C=CC2C(=O)N(Cc3ccccc3)C(=O)C2N1n1cnnc1 (centres undefined),-0.661,0.374 (inactive),-0.763 (inactive),-0.495 (inactive),-0.445 (inactive),-0.666 (inactive),-1.03 (inactive),-1.46 (inactive),-1.01,0.0228,0.0978 (inactive),0.671,-0.465,-3.42 (inactive),0.419 (inactive),-0.454 (inactive)
